Where “and” joins values, the source holds several entries; their conditions need not be identical. Identical values can stand only once. The whole screen tested about 5,500 compounds, of which about 2,000 (36%) were called active. Roughly 18% stayed inconclusive and do not appear here. No stated cut-off is given here; in the data, active means normalized growth mostly below about 0.91 (no sharp cut-off); inconclusive means no clear call, values can overlap the other calls; inactive means mostly above about 0.92. The list shows a part of the results.
Assay: chemical genetic growth profiling, strain panel (AID 1159580);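 further: tested at 20 µM; growth read once vehicle control cultures reached saturation at 30 °C; 1 = growth at the plate median or of vehicle wells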
Details: growth OD

Measured: normalized growth

CN1CCN(C2=Nc3ccccc3Oc3ccc(Cl)cc32)CC1
inactive: S. cerevisiae deletion strains, locus YJR075W, strain HOC1, stronger effect = lower value 0.996 | S. cerevisiae deletion strains, locus YKL009W, strain mrt4, stronger effect = lower value 0.98 | S. cerevisiae deletion strains, locus YKL068W, stronger effect = lower value 0.992 | S. cerevisiae deletion strains, locus YKL085W, strain MDH1 (second series), stronger effect = lower value 1.02 | S. cerevisiae deletion strains, locus YKL085W, strain MDH1, stronger effect = lower value 1.02 | S. cerevisiae deletion strains, locus YKL160W, strain elf1, stronger effect = lower value 0.958 | S. cerevisiae deletion strains, locus YKL190W, strain CNB1, stronger effect = lower value 1 | S. cerevisiae deletion strains, locus YKR001C, strain vps1, stronger effect = lower value 0.998 | S. cerevisiae deletion strains, locus YKR026C, strain gcn3, stronger effect = lower value 0.983 | S. cerevisiae deletion strains, locus YKR091W, strain srl3, stronger effect = lower value 0.975 | S. cerevisiae deletion strains, locus YLL001W, strain dnm1, stronger effect = lower value 1 | S. cerevisiae deletion strains, locus YLL026W, stronger effect = lower value 0.972 | S. cerevisiae deletion strains, locus YLL041C, strain sdh2, stronger effect = lower value 0.987 | S. cerevisiae deletion strains, locus YLR027C, strain aat2, stronger effect = lower value 0.975 | S. cerevisiae deletion strains, locus YLR039C, strain RIC1, stronger effect = lower value 1.13 | S. cerevisiae deletion strains, locus YLR058C, strain SHM2, stronger effect = lower value 0.986 | S. cerevisiae deletion strains, locus YLR102C, strain apc9, stronger effect = lower value 0.994 | S. cerevisiae deletion strains, locus YLR113W, strain HOG1, stronger effect = lower value 1.03 | S. cerevisiae deletion strains, locus YLR221C, strain rsa3, stronger effect = lower value 1.01 | S. cerevisiae deletion strains, locus YLR258W, strain gsy2, stronger effect = lower value 0.975 | S. cerevisiae deletion strains, locus YLR262C, strain YPT6 (second series), stronger effect = lower value 0.992 | S. cerevisiae deletion strains, locus YLR262C, strain YPT6, stronger effect = lower value 1.13 | S. cerevisiae deletion strains, locus YLR268W, strain sec22, stronger effect = lower value 0.995 | S. cerevisiae deletion strains, locus YLR320W, strain mms22, stronger effect = lower value 1.04 | S. cerevisiae deletion strains, locus YLR330W, strain CHS5, stronger effect = lower value 0.997 | S. cerevisiae deletion strains, locus YLR342W, strain FKS1 (second series), stronger effect = lower value 0.948 | S. cerevisiae deletion strains, locus YLR342W, strain FKS1, stronger effect = lower value 0.994 | S. cerevisiae deletion strains, locus YLR357W, strain rsc2, stronger effect = lower value 0.964 | S. cerevisiae deletion strains, locus YLR370C, strain arc18, stronger effect = lower value 0.967 | S. cerevisiae deletion strains, locus YLR371W, strain rom2, stronger effect = lower value 0.995 | S. cerevisiae deletion strains, locus YLR384C, strain iki3, stronger effect = lower value 1 | S. cerevisiae deletion strains, locus YLR418C, strain cdc73, stronger effect = lower value 0.988 | S. cerevisiae deletion strains, locus YML016C, strain PPZ1, stronger effect = lower value 0.981 | S. cerevisiae deletion strains, locus YML032C, strain rad52, stronger effect = lower value 0.989 | S. cerevisiae deletion strains, locus YML120C, strain ndi1, stronger effect = lower value 1.01 | S. cerevisiae deletion strains, locus YML124C, strain tub3, stronger effect = lower value 0.992 | S. cerevisiae deletion strains, locus YMR058W, strain fet3, stronger effect = lower value 0.957 | S. cerevisiae deletion strains, locus YMR078C, strain ctf18, stronger effect = lower value 0.979 | S. cerevisiae deletion strains, locus YMR125W, strain sto1, stronger effect = lower value 0.942 | S. cerevisiae deletion strains, locus YMR129W, stronger effect = lower value 0.964 | S. cerevisiae deletion strains, locus YMR205C, strain PFK2, stronger effect = lower value 0.995 | S. cerevisiae deletion strains, locus YMR223W, strain ubp8, stronger effect = lower value 0.976 | S. cerevisiae deletion strains, locus YMR231W, strain pep5, stronger effect = lower value 0.982 | S. cerevisiae deletion strains, locus YMR263W, strain SAP30, stronger effect = lower value 0.994 | S. cerevisiae deletion strains, locus YMR307W, strain GAS1, stronger effect = lower value 0.971 and 1.01 | S. cerevisiae deletion strains, locus YNL067W, strain RPL9B, stronger effect = lower value 1.01 | S. cerevisiae deletion strains, locus YNL071W, strain lat1, stronger effect = lower value 1 | S. cerevisiae deletion strains, locus YNL128W, strain TEP1, stronger effect = lower value 0.997 and 1.01 | S. cerevisiae deletion strains, locus YNL153C, strain GIM3, stronger effect = lower value 0.995 and 1 | S. cerevisiae deletion strains, locus YNL175C, strain NOP13, stronger effect = lower value 0.959 | S. cerevisiae deletion strains, locus YNL183C, strain NPR1, stronger effect = lower value 0.951 | S. cerevisiae deletion strains, locus YNL197C, strain WHI3, stronger effect = lower value 0.991 | S. cerevisiae deletion strains, locus YNL209W, strain ssb2, stronger effect = lower value 0.968 | S. cerevisiae deletion strains, locus YNL224C, strain SQS1, stronger effect = lower value 1 | S. cerevisiae deletion strains, locus YNL233W, strain BNI4, stronger effect = lower value 0.997 | S. cerevisiae deletion strains, locus YNL248C, strain rpa49, stronger effect = lower value 0.959 | S. cerevisiae deletion strains, locus YNL250W, strain rad50, stronger effect = lower value 0.973 | S. cerevisiae deletion strains, locus YNL271C, strain bni1, stronger effect = lower value 0.988 | S. cerevisiae deletion strains, locus YNL298W, strain CLA4, stronger effect = lower value 1.01 | S. cerevisiae deletion strains, locus YNL307C, strain MCK1, stronger effect = lower value 0.986 | S. cerevisiae deletion strains, locus YNL322C, strain KRE1 (second series), stronger effect = lower value 0.958 | S. cerevisiae deletion strains, locus YNL322C, strain KRE1, stronger effect = lower value 0.992 | S. cerevisiae deletion strains, locus YNR049C, strain mso1, stronger effect = lower value 0.968 | S. cerevisiae deletion strains, locus YNR052C, strain pop2, stronger effect = lower value 0.987 | S. cerevisiae deletion strains, locus YOL006C, strain TOP1, stronger effect = lower value 0.951 | S. cerevisiae deletion strains, locus YOL012C, strain htz1 1.28 | S. cerevisiae deletion strains, locus YOL147C, strain pex11, stronger effect = lower value 0.999 | S. cerevisiae deletion strains, locus YOR001W, strain rrp6, stronger effect = lower value 0.995 | S. cerevisiae deletion strains, locus YOR061W, strain CKA2, stronger effect = lower value 0.991 | S. cerevisiae deletion strains, locus YOR069W, strain VPS5, stronger effect = lower value 0.97 | S. cerevisiae deletion strains, locus YOR070C, strain gyp1, stronger effect = lower value 0.982 | S. cerevisiae deletion strains, locus YOR080W, strain dia2, stronger effect = lower value 0.969 | S. cerevisiae deletion strains, locus YOR083W, strain WHI5 (second series), stronger effect = lower value 1.01 | S. cerevisiae deletion strains, locus YOR083W, strain WHI5, stronger effect = lower value 0.945 | S. cerevisiae deletion strains, locus YOR106W, strain vam3, stronger effect = lower value 0.959 | S. cerevisiae deletion strains, locus YOR136W, strain idh2, stronger effect = lower value 0.994 | S. cerevisiae deletion strains, locus YOR144C, strain elg1, stronger effect = lower value 0.996 | S. cerevisiae deletion strains, locus YOR184W, strain ser1, stronger effect = lower value 0.982 | S. cerevisiae deletion strains, locus YOR231W, strain MKK1, stronger effect = lower value 1.06 | S. cerevisiae deletion strains, locus YOR265W, strain rbl2, stronger effect = lower value 0.99 | S. cerevisiae deletion strains, locus YOR270C, strain vph1, stronger effect = lower value 0.976 | S. cerevisiae deletion strains, locus YOR290C, strain snf2, stronger effect = lower value 0.941 | S. cerevisiae deletion strains, locus YOR316C, strain cot1, stronger effect = lower value 0.987 | S. cerevisiae deletion strains, locus YPL051W, strain arl3, stronger effect = lower value 0.981 | S. cerevisiae deletion strains, locus YPL055C, strain LGE1, stronger effect = lower value 1.02 | S. cerevisiae deletion strains, locus YPL078C, strain atp4, stronger effect = lower value 0.999 | S. cerevisiae deletion strains, locus YPL106C, strain sse1, stronger effect = lower value 0.946 | S. cerevisiae deletion strains, locus YPL240C, strain hsp82, stronger effect = lower value 0.987 | S. cerevisiae deletion strains, locus YPL241C, strain CIN2, stronger effect = lower value 0.995 and 0.994 | S. cerevisiae deletion strains, locus YPL256C, strain CLN2, stronger effect = lower value 1.06 | S. cerevisiae deletion strains, locus YPR119W, strain clb2, stronger effect = lower value 0.994 | S. cerevisiae deletion strains, locus YPR141C, strain kar3, stronger effect = lower value 0.987 | S. cerevisiae deletion strains, locus YPR163C, strain tif3, stronger effect = lower value 0.994 | S. cerevisiae deletion strains, locus YPR167C, strain met16, stronger effect = lower value 0.993 | S. cerevisiae deletion strains, strain wtn01, stronger effect = lower value 0.992 | S. cerevisiae strains, strain wild type, stronger effect = lower value 0.999

From PubChem BioAssay AID1159580 (chemical genetic matrix, 2015)
